This is part of a sample that, as a whole, favours compounds with a hit. Of some 79,000 tested, about 15% had one in any assay. Calls of active or inactive are those of the source. Cut-off read from the data, not from the text of the source: active = growth inhibition above about 70%; inactive = the rest.
What was measured:
[1] = NCI Yeast Anticancer Drug Screen. Data for the rad52 strain (AID 147);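 note: 0% = growth of vehicle-treated control cultures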; conditions: S. cerevisiae rad52 mutant growth inhibition, active compounds read high
Procedure, shortened: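 Vehicle-treated cultures served as the reference for growth inhibition of compound-exposed yeast bearing a DNA repair mutation.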

[2] = NCI Yeast Anticancer Drug Screen. Data for the wt1 strain (AID 149);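 note: 0% = growth of vehicle-treated wt1 cultures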; conditions: S. cerevisiae wt1 strain (SPY 50644) growth inhibition, active compounds read high
Procedure, shortened: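 wt1 yeast, compound-treated; % growth inhibition vs vehicle control.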

[3] = NCI Yeast Anticancer Drug Screen. Data for the rad50EPP+ strain (AID 151);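 note: 0% = growth of vehicle-treated control cultures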; conditions: S. cerevisiae rad50 mutant strain, active compounds read high
Procedure, shortened: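 In this screen, rad50EPP+ yeast were exposed to compounds. Growth inhibition was scored against vehicle-treated controls.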

[4] = NCI Yeast Anticancer Drug Screen. Data for the mgt1 strain (AID 153); conditions: S. cerevisiae mgt1 mutant growth inhibition, active compounds read high
Procedure, shortened: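 mgt1 strain exposed; growth vs vehicle control recorded as inhibition.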

[5] = NCI Yeast Anticancer Drug Screen. Data for the rad50 strain (AID 155);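 note: 0% = growth of vehicle-only cultures of the same strain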; conditions: S. cerevisiae rad50 strain growth inhibition, active compounds read high
Procedure, shortened: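 Genetically altered yeast (DNA repair pathway); compound treatment; growth inhibition vs vehicle ctrl.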

[6] = NCI Yeast Anticancer Drug Screen. Data for the mec2-1 strain (AID 157); conditions: S. cerevisiae mec2-1 strain, active compounds read high
Procedure, shortened: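 Vehicle-treated cultures served as reference for growth inhibition of compound-exposed mec2-1 yeast.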

[7] = NCI Yeast Anticancer Drug Screen. Data for the CLN2oe strain (AID 163);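 note: 0% = growth of vehicle-only control cultures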; conditions: S. cerevisiae CLN2oe strain, active compounds read high
Procedure, shortened: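 Inhibition relative to vehicle-treated yeast is reported. Cells: strain with genetic alteration in cell-cycle control, grown with compound.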

[8] = NCI Yeast Anticancer Drug Screen. Data for the bub3 strain (AID 167); conditions: S. cerevisiae bub3 mutant strain, active compounds read high
Procedure, shortened: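 Yeast carrying a defined mutation is treated with each compound, and growth is compared with that of vehicle-exposed cells to give inhibition.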

[9] = NCI Yeast Anticancer Drug Screen. Data for the wt2 strain (AID 169);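 note: 0% = growth of vehicle-treated yeast cultures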; conditions: S. cerevisiae wt2 strain growth inhibition, active compounds read high
Procedure, shortened: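 Inhibition of yeast growth was determined after compound treatment, normalised to controls receiving only vehicle.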

[10] = NCI Yeast Anticancer Drug Screen. Data for the mlh1 strain (AID 171);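 note: 0% = growth of vehicle-treated control cultures of the same strain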; conditions: S. cerevisiae mlh1 strain growth inhibition, active compounds read high
Procedure, shortened: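 Vehicle-normalised growth inhibition of a repair- or checkpoint-altered yeast strain following compound treatment.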

[11] = NCI Yeast Anticancer Drug Screen. Data for the sgs1 strain (AID 173);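 note: 0% = growth of vehicle-only control cultures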; conditions: S. cerevisiae sgs1 mutant, active compounds read high
Procedure, shortened: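 Screen format: yeast with repair or checkpoint alterations, compound exposure, growth read relative to vehicle.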

[12] = NCI Yeast Anticancer Drug Screen. Data for the rad18 strain (AID 177); conditions: S. cerevisiae rad18 mutant growth inhibition, active compounds read high
Procedure, shortened: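 Test articles were incubated with altered yeast defective in DNA damage repair. Results are given as inhibition of growth versus vehicle.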

[13] = NCI Yeast Anticancer Drug Screen. Data for the rad14 strain (AID 159);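 note: 0% = growth of vehicle-treated control cultures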; conditions: S. cerevisiae rad14 strain growth inhibition, active compounds read high
Procedure, shortened: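 Test compounds were applied to a repair-deficient yeast strain. Its growth was then compared with that of cultures given vehicle alone, and inhibition was expressed relative to those controls.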

[14] = NCI Yeast Anticancer Drug Screen. Data for the sgs1 mgt1 strain (AID 161);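 note: 0% = growth of cultures given vehicle only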; conditions: S. cerevisiae sgs1 mgt1 strain, active compounds read high
Procedure, shortened: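 Read-out: growth inhibition vs vehicle controls. Cells: mutant yeast strain deficient in DNA damage repair.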

[15] = NCI Yeast Anticancer Drug Screen. Data for the cln2 rad14 strain (AID 165);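 note: 0% = growth equal to vehicle treated cultures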; conditions: S. cerevisiae cln2 rad14 strain, active compounds read high
Procedure, shortened: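 Each compound was tested on cln2 rad14 yeast. Inhibition of growth was calculated against vehicle-exposed controls.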

[16] = NCI Yeast Anticancer Drug Screen. Data for the mlh1 rad18 strain (AID 175); conditions: S. cerevisiae mlh1 rad18 strain growth inhibition, active compounds read high
Procedure, shortened: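 Vehicle-treated cultures served as the reference for growth inhibition in a yeast strain carrying DNA damage repair alterations exposed to each compound.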

[17] = at 5.0 µM (retest, dose inferred, filed as 0.5)
[18] = at 50.0 µM (retest, dose inferred, filed as 5.0)

Measured: growth inhibition

O=NN(CCCl)C(=O)NC1CCCCC1
inactive: [1]; at 1.2 µM 6% | [1]; at 3.7 µM 11% | [1]; at 11.0 µM 33% | [1]; at 33.0 µM 44% | [1]; at 100.0 µM 50% | [2]; at 1.2 µM -2% | [2]; at 3.7 µM -1% | [2]; at 11.0 µM 1% | [2]; at 33.0 µM 5% | [2]; at 100.0 µM -5% | [3]; at 1.2 µM 16% | [3]; at 3.7 µM 24% | [3]; at 11.0 µM 45% | [3]; at 33.0 µM 61% | [3]; at 100.0 µM 49% | [4]; at 1.2 µM -3% | [4]; at 3.7 µM -2% | [4]; at 11.0 µM 1% | [4]; at 33.0 µM 2% | [4]; at 100.0 µM 10% | [5]; at 1.2 µM 5% | [5]; at 3.7 µM 12% | [5]; at 11.0 µM 39% | [5]; at 33.0 µM 55% | [5]; at 100.0 µM 52% | [6]; at 1.2 µM -1% | [6]; at 3.7 µM 4% | [6]; at 11.0 µM 10% | [6]; at 33.0 µM 13% | [6]; at 100.0 µM 13% | [7]; at 1.2 µM -3% | [7]; at 3.7 µM -2% | [7]; at 11.0 µM -3% | [7]; at 33.0 µM -5% | [7]; at 100.0 µM 18% | [8]; at 1.2 µM -4% | [8]; at 3.7 µM -3% | [8]; at 11.0 µM 3% | [8]; at 33.0 µM 14% | [8]; at 100.0 µM 12% | [9]; at 1.2 µM -3% | [9]; at 3.7 µM -2% | [9]; at 11.0 µM 2% | [9]; at 33.0 µM 11% | [9]; at 100.0 µM 49% | [10]; at 1.2 µM 0% | [10]; at 3.7 µM 1% | [10]; at 11.0 µM 8% | [10]; at 33.0 µM 11% | [10]; at 100.0 µM 17% | [11]; at 1.2 µM 4% | [11]; at 3.7 µM 7% | [11]; at 11.0 µM 22% | [11]; at 33.0 µM 34% | [11]; at 100.0 µM 43% | [12]; at 1.2 µM 29% | [12]; at 3.7 µM 46% | [12]; at 100.0 µM 53%
active: [12]; at 11.0 µM 84% | [12]; at 33.0 µM 92%

O=C1CSC(=S)N1Cc1ccc(Cl)cc1Cl
active: [1]; at 11.0 µM 98% | [1]; at 33.0 µM 99% | [1]; at 100.0 µM 98% | [2]; at 11.0 µM 99% | [2]; at 33.0 µM 99% | [2]; at 100.0 µM 97% | [3]; at 3.7 µM 72% | [3]; at 11.0 µM 97% | [3]; at 33.0 µM 99% | [3]; at 100.0 µM 98% | [5]; at 11.0 µM 99% | [5]; at 33.0 µM 99% | [5]; [18] 98% | [5]; at 50.0 µM 99.1% | [5]; at 100.0 µM 98% | [6]; at 11.0 µM 93% | [6]; at 33.0 µM 99% | [6]; [18] 99% | [6]; at 50.0 µM 99.3% | [6]; at 100.0 µM 99% | [13]; at 11.0 µM 99% | [13]; at 33.0 µM 100% | [13]; at 100.0 µM 99% | [14]; [18] 99% | [14]; at 50.0 µM 99.4% | [7]; at 11.0 µM 96% | [7]; at 33.0 µM 99% | [7]; at 100.0 µM 98% | [15]; [18] 99% | [15]; at 50.0 µM 98.8% | [8]; at 11.0 µM 99% | [8]; at 33.0 µM 99% | [8]; [18] 98% | [8]; at 50.0 µM 99.3% | [8]; at 100.0 µM 99% | [9]; at 11.0 µM 100% | [9]; at 33.0 µM 100% | [9]; at 100.0 µM 99% | [10]; at 11.0 µM 99% | [10]; at 33.0 µM 99% | [10]; at 100.0 µM 99% | [11]; at 11.0 µM 99% | [11]; at 33.0 µM 99% | [11]; at 100.0 µM 99% | [16]; [18] 98% | [16]; at 50.0 µM 97% | [12]; at 11.0 µM 99% | [12]; at 33.0 µM 99% | [12]; at 100.0 µM 98%
inactive: [1]; at 1.2 µM -4% | [1]; at 3.7 µM 8% | [2]; at 1.2 µM 1% | [2]; at 3.7 µM 24% | [3]; at 1.2 µM 12% | [5]; at 1.2 µM -6% | [5]; at 3.7 µM 26% | [5]; [17] 29% | [6]; at 1.2 µM 1% | [6]; at 3.7 µM -1% | [6]; [17] 10% | [13]; at 1.2 µM 3% | [13]; at 3.7 µM 20% | [14]; [17] 41% | [7]; at 1.2 µM -10% | [7]; at 3.7 µM -11% | [15]; [17] 0% | [8]; at 1.2 µM -9% | [8]; at 3.7 µM 15% | [8]; [17] 14% | [9]; at 1.2 µM 12% | [9]; at 3.7 µM 55% | [10]; at 1.2 µM -13% | [10]; at 3.7 µM 8% | [11]; at 1.2 µM 2% | [11]; at 3.7 µM 33% | [16]; [17] 66% | [12]; at 1.2 µM -6% | [12]; at 3.7 µM 27%

OCCN(CCO)c1ccc2c(c1)Cc1ccccc1-2
inactive: [1]; at 1.2 µM -9% | [1]; at 3.7 µM -15% | [1]; at 11.0 µM 3% | [1]; at 33.0 µM 20% | [1]; at 100.0 µM 43% | [2]; at 1.2 µM 0% | [2]; at 3.7 µM 5% | [2]; at 11.0 µM 6% | [2]; at 33.0 µM 6% | [2]; at 100.0 µM 17% | [3]; at 1.2 µM -6% | [3]; at 3.7 µM -3% | [3]; at 11.0 µM 17% | [3]; at 33.0 µM 43% | [3]; at 100.0 µM 53% | [5]; at 1.2 µM -12% | [5]; at 3.7 µM -15% | [5]; [17] 13% | [5]; at 11.0 µM -13% | [5]; at 33.0 µM 34% | [5]; [18] 48% | [5]; at 50.0 µM 34.1% | [5]; at 100.0 µM 65% | [6]; at 1.2 µM -3% | [6]; at 3.7 µM -4% | [6]; [17] 1% | [6]; at 11.0 µM -4% | [6]; at 33.0 µM -7% | [6]; [18] 12% | [6]; at 50.0 µM -11.8% | [6]; at 100.0 µM 1% | [13]; at 1.2 µM 3% | [13]; at 3.7 µM -4% | [13]; at 11.0 µM 23% | [13]; at 33.0 µM 15% | [13]; at 100.0 µM 31% | [14]; [17] 8% | [14]; at 50.0 µM 52.2% | [7]; at 1.2 µM -9% | [7]; at 3.7 µM -8% | [7]; at 11.0 µM -16% | [7]; at 33.0 µM -11% | [7]; at 100.0 µM -7% | [15]; [17] 6% | [15]; [18] 6% | [15]; at 50.0 µM -2.7% | [8]; at 1.2 µM -9% | [8]; at 3.7 µM -8% | [8]; [17] 2% | [8]; at 11.0 µM -13% | [8]; at 33.0 µM -13% | [8]; [18] 27% | [8]; at 50.0 µM 10.4% | [8]; at 100.0 µM 1% | [9]; at 1.2 µM 5% | [9]; at 3.7 µM 9% | [9]; at 11.0 µM 14% | [9]; at 33.0 µM 29% | [9]; at 100.0 µM 45%
active: [14]; [18] 71%

— PubChem BioAssay (NCI)
